Rows were chosen to be rich in hits. Some 1.6% of all compounds tested hit in one or more screens of this group.
NALP1 yeast inh – blocks the NALP1 inflammasome reconstituted in yeast | AID 2071 | S. cerevisiae NALP1/ASC/caspase-1 growth, X-gal OD620, 72 h | inhibition, % at 10 µM | 280,000 tested, 0.61% active; in the data active = inhibition mostly above about 24%, no sharp cut-off; inactive = mostly below about 32%
HTR5A inv ctr – inverse agonist of human HTR5A in OPRM1-OPRD1 counter-screen | 340,000 tested, 0.083% active | AID 504634 | P47898 | HTR5A cell line, luminescence, inverse agonism | inhibition, % at 9.3 µM; in the data active = inhibition mostly above about 23%, no sharp cut-off; inactive = mostly below about 18%
Target sequence (P47898 whole entry, looked up): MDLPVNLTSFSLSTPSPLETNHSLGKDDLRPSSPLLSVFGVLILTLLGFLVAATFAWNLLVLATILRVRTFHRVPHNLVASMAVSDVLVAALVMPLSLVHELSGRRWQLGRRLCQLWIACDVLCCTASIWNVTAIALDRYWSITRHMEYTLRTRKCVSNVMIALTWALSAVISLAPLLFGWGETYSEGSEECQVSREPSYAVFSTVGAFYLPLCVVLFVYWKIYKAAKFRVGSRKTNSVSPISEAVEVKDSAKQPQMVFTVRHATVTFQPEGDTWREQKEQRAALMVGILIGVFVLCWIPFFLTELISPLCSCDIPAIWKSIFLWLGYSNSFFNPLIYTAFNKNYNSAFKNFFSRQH
MOR-DOR ag – OPRM1-OPRD1 heterodimerization agonism. cells, luminescence. activation, % at 9.3 µM. AID 504326. 340,000 tested, 0.3% active. P35372+P41143; in the data active = activation above about 18%
PolyA inhibitor – inhibitors of polyadenylation in S. cerevisiae; AID 1875; 300,000 tested, 0.02% active; S. cerevisiae SKY197-pL101 polyadenylation reporter, beta-gal luminescence; efflux-impaired pdr1/pdr3 knockout yeast; score 100 = 6 SD above DMSO; activity score, % at 12 µM;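 active = lowest replicate activity score at least 50, where 100 means six control SD above control mean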;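 note: yeast exposed to compound for 9 h at 30 °C; higher score means more reporter readthrough which indicates perturbed polyadenylation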
HTR5A ag ctr – counter-screen for OPRM1-OPRD1 agonists: human HTR5A agonism. HTR5A agonist assay, luminescence, cell-based. activation, % at 9.3 µM. 340,000 tested, 0.61% active; in the data active = activation mostly above about 9.5%, no sharp cut-off; inactive = mostly below about 7.6%
MOR-DOR inv ag – inverse agonist of human OPRM1-OPRD1 heterodimerization; 340,000 tested, 0.21% active; cell-based MOR-DOR heterodimer luminescence, inverse agonism; P35372+P41143; inhibition, % at 9.3 µM; AID 504357; in the data active = inhibition above about 22%, passing the limit was not always enough
Hits are given with their value; i = inactive; nt = no result shown.

SMILES	NALP1 yeast inh	HTR5A inv ctr	MOR-DOR ag	PolyA inhibitor	HTR5A ag ctr	MOR-DOR inv ag
Cc1ccc(S(=O)(=O)NNC(=O)C2COc3ccccc3O2)cc1C (stereo unspecified)	40	i	i	i	i	i
O=C1CC(Sc2ncccn2)C(=O)N1c1ccccc1 (stereo unspecified)	i	i	i	i	i	i
CCOC(=O)N1CCN(C(=O)CSC2=NS(=O)(=O)c3ccccc3N2)CC1	nt	i	i	i	i	i
Cc1cc(C)c(O)c(CN(C)Cc2cc(Cl)cc(Cl)c2O)c1	nt	i	i	nt	13	i
Cc1ccc(S(=O)(=O)NC(=O)Nc2ccc(F)cc2)cc1	i	i	i	i	i	i
Cc1ccsc1CN(C)CC(=O)NCC(=O)Nc1ccc(F)c(F)c1F	nt	i	i	nt	i	i
COc1ccc(S(=O)(=O)N2CCOC2CNC(=O)C(=O)NCc2ccccn2)cc1C (stereo unspecified)	i	i	i	i	i	i
O=C(/C=C/c1ccco1)OCC(=O)c1cccc([N+](=O)[O-])c1	i	i	i	i	i	29
O=C(Nc1ccc(N2CCN(C(=O)c3ccco3)CC2)cc1)c1ccc([N+](=O)[O-])cc1Cl	i	i	i	i	10.1	i
CCOc1c(S(=O)(=O)N2CCCC2)ccc(Cl)c1Cl	41	i	i	i	i	i
CC(C)(C)n1nc(-c2ccc(F)cc2)c2c(N)ncnc21	92	i	i	i	i	i
COc1ccc2c(c1O)-c1ccccc1CCN(C)C2	i	i	i	i	i	i
O=C(CCS(=O)(=O)c1ccccc1)NCCS(=O)(=O)c1ccccc1	i	i	i	i	i	i
COc1ccc(NC(=O)CSc2nncn2N)c(OC)c1	i	i	i	i	i	i
Cc1cc(=O)n(C2CCS(=O)(=O)C2)[nH]1 (stereo unspecified)	i	nt	nt	nt	nt	nt
Cc1ccc(S(=O)(=O)N2CCCNCC2)cc1	i	i	i	i	i	i
CC(=O)Nc1ccc(NC(=O)CCN2C(=O)c3ccccc3C2=O)cc1	44	i	i	i	i	i
Cc1ccc(N2CCN(C3=NC(=O)C(Cc4ccccc4)S3)CC2)cc1 (stereo unspecified)	i	i	i	i	i	i
CCc1cc2c(NCC(=O)O)ncnc2s1	39	i	i	i	i	i
CCOC(=O)C1(CCOc2ccccc2)CCN(Cc2cc(OC)c3c(c2)OCO3)CC1	i	i	i	i	i	i
Nc1nnc(SC2CC(=O)N(c3ccccc3)C2=O)s1 (stereo unspecified)	37	i	i	i	i	i
CCN(CC)CCCNC(=O)c1ccc(N2CCCCC2)c(NS(=O)(=O)c2ccc(C)cc2)c1	24	i	i	i	i	i
Cc1cc2cc(C=C(C#N)C#N)c(Cl)nc2cc1C	60	i	i	i	i	i
CC(C)C(C(=O)Nc1ccc(S(=O)(=O)N2CCOCC2)cc1)N1C(=O)c2ccccc2C1=O (stereo unspecified)	43	i	i	i	i	i
Fc1ccc(-c2csc(N3CCC(c4ccccc4)C3)n2)cc1 (stereo unspecified)	31.6	i	i	i	i	i
SMILES	NALP1 yeast inh	HTR5A inv ctr	MOR-DOR ag	PolyA inhibitor	HTR5A ag ctr	MOR-DOR inv ag
COc1ccc(C(=O)COC(=O)/C=C/c2ccco2)cc1F	nt	i	i	nt	i	i
CS/C(=N\S(=O)(=O)c1cccs1)Nc1cccc(Cl)c1C	i	i	i	86	i	i
O=C1C2CCCN2C(c2ccc(F)c(F)c2)N1c1cccc(Cl)c1 (stereo unspecified)	44	i	i	i	i	i
CC1(C)CC(=O)c2cc3c(N)c(C(=O)NCc4ccccc4)sc3nc2C1	i	i	i	i	11	i
CCCCCC1CCC(C(=O)O)CC1 (stereo unspecified)	27.3	i	i	i	i	i
CCN(CC)S(=O)(=O)c1cccc(C(=O)N/N=C/c2ccc(N3CCOCC3)cc2)c1	i	i	i	i	i	i
Cc1nc(CS(=O)(=O)c2ccc(Cl)cc2)cc(N2CCOCC2)n1	i	i	i	i	i	i
Cc1ccc(C)c(OCc2cc(C(=O)NC3CCN(Cc4ccccc4)CC3)no2)c1	i	i	i	i	i	i
Cc1ccnc(NC(=O)c2cccc(S(=O)(=O)N3CCN(c4ccc(F)cc4)CC3)c2)c1	nt	i	i	i	i	i
CCc1nc2ccccc2n1CC1CC1(Cl)Cl (stereo unspecified)	37	i	i	i	i	i
Clc1ccc(-c2csc(N3CCC(c4ccccc4)C3)n2)cc1 (stereo unspecified)	i	i	i	i	i	i
COc1cc(/C=N/n2c(C3CCCCC3)n[nH]c2=S)ccc1O	i	i	i	i	i	i
NNC(=O)c1ccc(CSc2nc3ccccc3s2)cc1	i	i	i	i	i	i
CCOc1cc(/C=N/N=C(N)N)ccc1OCc1ccc(Cl)cc1	i	i	i	i	i	i
O=C(Oc1cc(-c2ccccc2)no1)c1cccc(C(F)(F)F)c1	43	i	i	i	i	i
COc1ccccc1CN(C)S(=O)(=O)c1cccs1	i	i	i	i	i	i
CC(NC(=O)CSc1nc2ccccc2n1C)c1ccccc1 (stereo unspecified)	i	i	i	i	14	i
Cc1cc(Br)cnc1NC(=S)Nc1ccc(F)cc1F	i	i	i	i	i	i
COc1ccc(CNC(=O)CCc2nnc3ccc(NCCCN4CCCC4=O)nn23)cc1	i	i	i	i	i	i
Cc1onc(-c2ccccc2Cl)c1C(=O)N1CCN(C)CC1	i	i	i	i	i	i
COCCn1c(N)c(C(=O)NS(=O)(=O)c2ccc(C)cc2)c(=O)[nH]c1=O	i	i	i	i	11	i
Cc1cc(N2C(=O)C(O)=C(C(=O)c3ccc(C)o3)C2c2cccc(Oc3ccccc3)c2)no1 (stereo unspecified)	38	i	i	i	i	i
COc1cc(NC(C(=O)Nc2cccc(C(C)=O)c2)c2ccccc2)cc(OC)c1OC (stereo unspecified)	i	i	i	i	12.7	i
Cc1ccc(C(=O)NCc2ccc(Cl)cc2)cc1S(=O)(=O)N1CCCCC1	nt	i	i	nt	i	i
O=C(NNC(=O)c1ccccc1-c1ccccc1C(=O)O)c1ccccc1	i	i	i	i	i	i
CCOC(=O)c1ccc(Nc2nc(C)nc3c2nnn3Cc2ccccc2)cc1	i	i	i	i	8.5	i
CCCOC(=O)c1ccc(NC(=O)/C=C/c2cccs2)cc1	61	i	i	i	11	i
CCC(C)(C)n1nnnc1C(c1ccccc1F)N1CCN(C(=O)c2ccco2)CC1 (stereo unspecified)	i	i	i	i	i	i
